# Assay results reported in paper PMC10726135, “HNF4α isoforms regulate the circadian balance between carbohydrate and lipid metabolism in the liver”.
# The full ranking holds about 18,000 sequences; the median of “log2 normalized intensity” is about 0.39, and the highest 2% start at about 6.6. The sample as a whole holds a higher share of the highest values than the screen did.
# Molecular target: T1, HNF4alpha2 (COS-7 nuclear extract) (Homo sapiens, UniProt P41235 1-474)
# T1 sequence: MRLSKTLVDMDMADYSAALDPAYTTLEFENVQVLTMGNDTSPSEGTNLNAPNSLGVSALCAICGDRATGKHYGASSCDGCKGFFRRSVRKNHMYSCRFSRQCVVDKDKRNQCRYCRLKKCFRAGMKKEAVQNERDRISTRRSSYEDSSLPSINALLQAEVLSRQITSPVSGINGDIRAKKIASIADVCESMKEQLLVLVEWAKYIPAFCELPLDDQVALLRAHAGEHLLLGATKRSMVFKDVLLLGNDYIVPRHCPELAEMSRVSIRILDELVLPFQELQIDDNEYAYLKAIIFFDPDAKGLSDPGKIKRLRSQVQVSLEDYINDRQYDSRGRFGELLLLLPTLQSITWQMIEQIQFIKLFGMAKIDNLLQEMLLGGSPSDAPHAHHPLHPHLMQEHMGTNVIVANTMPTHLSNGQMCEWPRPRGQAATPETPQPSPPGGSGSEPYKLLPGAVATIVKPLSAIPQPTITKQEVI
# Assay: protein-binding microarray; COS-7 nuclear extract on double-stranded Agilent 4x180k PBM; binding buffer, salt, pH and temperature not given in the material; high values mean tight binding
# Conditions: chain copies: 2; label: 3' end of strand 1 on the slide; dsDNA, one strand shown
# Method in brief: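 Nuclear extracts of COS-7 cells transiently transfected with a human HNF4α isoform were applied to a custom Agilent SurePrint G3 4x180k array bearing ~44,000 double-stranded ~60-nt test sequences, each in quadruplicate. The bound protein was imaged on an Agilent G2565CA scanner at 2-µm resolution. Binding signal is the normalized, background-corrected gProcessedSignal from Agilent software.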
row,Sequence,binding signal [log2 normalized intensity]
1,GCCTGCCCCTCTGACCTCTCCTCCTACCTTGCCTAGGGAGATTAGAGTATCGGTCGA,3.24
2,TTCCTGAAGATCGCAGACTTTGGACTCTGCGCCTAGGGAGATTAGAGTATCGGTCGA,7.83
3,CCCTCCTTAAGACCTAGATGGAATGTTGTGGCCTAGGGAGATTAGAGTATCGGTCGA,1.29
4,GAGGGATTTTCAGTATACTGACTTATCAGGGCCTAGGGAGATTAGAGTATCGGTCGA,0.535
5,ACAGATGTAGACATTGGAATGCGGGCTCCAGCCTAGGGAGATTAGAGTATCGGTCGA,-0.394
6,GACTCATCTCCAAACGAGACTTTGGACTTTGCCTAGGGAGATTAGAGTATCGGTCGA,8.97
7,AGGCCCTCGGCATCATGCCCTTTGGCCCCCGCCTAGGGAGATTAGAGTATCGGTCGA,7.28
8,CACTGGCTCTGGGGTCAAAGTCCCCTGAGCGCCTAGGGAGATTAGAGTATCGGTCGA,7.16
9,GATGTTTAGCTATCAGTGTTGACCTCTGGAGCCTAGGGAGATTAGAGTATCGGTCGA,5.32
10,CCATTTTGGACTTTGACCTCCAAAATTATAGCCTAGGGAGATTAGAGTATCGGTCGA,10.4
11,CTACAGGTATGCCTTTGAAGAGTACAGCCTGCCTAGGGAGATTAGAGTATCGGTCGA,-0.571
12,CCTGGTGACCTTTGTTTGGTCAAATACCTAGCCTAGGGAGATTAGAGTATCGGTCGA,2.9
13,GGTATGTTAGATTAGTGTGCAGCTTTGTGTGCCTAGGGAGATTAGAGTATCGGTCGA,2.1
14,AGGTACAAACATACTTAGGATTTTTGTGCCGCCTAGGGAGATTAGAGTATCGGTCGA,0.442
15,ATTTTTCCCTTTGATATTTATCAAGATGAAGCCTAGGGAGATTAGAGTATCGGTCGA,0.736
16,AAGGAGCTTGGGAAGACAGATGTGATATTCGCCTAGGGAGATTAGAGTATCGGTCGA,-0.781
17,CCCCTCCCTCCGCAACCTTTACTCCTTGTGGCCTAGGGAGATTAGAGTATCGGTCGA,3.68
18,GGTGAGTCTTTGCCCCTGGACTTTGAATTTGCCTAGGGAGATTAGAGTATCGGTCGA,4.94
19,AAATCTGCCCAACCTTTGCCCCTGGAGGGAGCCTAGGGAGATTAGAGTATCGGTCGA,3.74
20,GAGATGAGGCTCAGACCTGACCTTTGGATTGCCTAGGGAGATTAGAGTATCGGTCGA,7.99
21,AGGAGGCACTGATAAGCGTATTTCAACCTTGCCTAGGGAGATTAGAGTATCGGTCGA,0.384
22,GGGGGTAAAGTGGATTGCTGGCCTTTTATCGCCTAGGGAGATTAGAGTATCGGTCGA,0.814

row,Sequence,binding signal [log2 normalized intensity]
1,TAACGGTGAGGGAGGAGACTTTGACCTCTGGCCTAGGGAGATTAGAGTATCGGTCGA,6.61
2,AGATGACCTTTGCCCTTGACTTTTTGTGGGGCCTAGGGAGATTAGAGTATCGGTCGA,7.08
3,AAAACATATTTGCATAATGGAGCAAAGGTCGCCTAGGGAGATTAGAGTATCGGTCGA,5.4
4,AGAGCTCAGAAGCCACCAGTGCAAATATAAGCCTAGGGAGATTAGAGTATCGGTCGA,-0.972
5,GGGGTCTGGTTTCTAGGTAGATAAGGGAGTGCCTAGGGAGATTAGAGTATCGGTCGA,1.29
6,AGGATGGGCCATGACCTTTACCCCCATTTGGCCTAGGGAGATTAGAGTATCGGTCGA,7.65
7,CTCTGTGCTCCCAGTTCCCTCATTAGTAACGCCTAGGGAGATTAGAGTATCGGTCGA,1.33
8,GTGACCTTTGACCTCTGGCCTTTGCAGTTAGCCTAGGGAGATTAGAGTATCGGTCGA,8.21
9,GAATGTTGAACCTTTCTTTGTCTTTGCAATGCCTAGGGAGATTAGAGTATCGGTCGA,2.02
10,AAGCAATGGCTACCAAGGAGTGGACTGTTCGCCTAGGGAGATTAGAGTATCGGTCGA,1.7
11,CCCGGCAGCCCTGCTCCCCGCCTTGGCCTCGCCTAGGGAGATTAGAGTATCGGTCGA,1.56
12,CTCACATGAGCTAGAGCTCGTGTCATCTCTGCCTAGGGAGATTAGAGTATCGGTCGA,-0.899
13,CTGTTGGTGACTGACCCTGATCCCTCCCTGGCCTAGGGAGATTAGAGTATCGGTCGA,3.18
14,TTTCATCTTCTTAGCCTTTGAACCCCACACGCCTAGGGAGATTAGAGTATCGGTCGA,4.78
15,AATCAACCTTTGATCGTTTGCATGCAGGGCGCCTAGGGAGATTAGAGTATCGGTCGA,3.25
16,CAGGGAGCCCTTATATCCACATGGGTCCAAGCCTAGGGAGATTAGAGTATCGGTCGA,2.29
17,GTCACCACCTTTTTTGGCCTTTACCCCTTGGCCTAGGGAGATTAGAGTATCGGTCGA,4.8
18,ATTCTCACCACTAGGAAACTGACCTTTGCTGCCTAGGGAGATTAGAGTATCGGTCGA,5.16
19,AAGGTCAGGATCTCAGCCGCGCGGCTTCAGGCCTAGGGAGATTAGAGTATCGGTCGA,-0.906
20,GACATTCCTTCAGCGTGAACTTTGACATGAGCCTAGGGAGATTAGAGTATCGGTCGA,5.5
21,TAACTATGGTCACGCGGCCAAAATGTTCAGGCCTAGGGAGATTAGAGTATCGGTCGA,0.22
22,CTTTTCTGCTTTTGGAATTTGACCTCATTTGCCTAGGGAGATTAGAGTATCGGTCGA,6.91

row,Sequence,binding signal [log2 normalized intensity]
1,TTGCCCTTCTTGGATGCCCTTCCCTAACCCGCCTAGGGAGATTAGAGTATCGGTCGA,2.66
2,GACCTTTGGACTTGATAGAGTTTAAGTCTTGCCTAGGGAGATTAGAGTATCGGTCGA,6.99
3,TAAAACTGCAGATTGACTCAGGCATTCTGAGCCTAGGGAGATTAGAGTATCGGTCGA,-0.529
4,CTTGACGCTAACTTCCAGATCAAAGGACATGCCTAGGGAGATTAGAGTATCGGTCGA,0.608
5,TCCCTCTGCTCCCCTGGCCTCACCCTTGTCGCCTAGGGAGATTAGAGTATCGGTCGA,2.72
6,TGTGTTTCCACAAACACAGATCAGATATGAGCCTAGGGAGATTAGAGTATCGGTCGA,-0.462
7,GGGCAGCAAACCTACCTGAACTTTGCCCCAGCCTAGGGAGATTAGAGTATCGGTCGA,7.99
8,GGGCGTGTGTTAGACTTTGGACCTGGCCTGGCCTAGGGAGATTAGAGTATCGGTCGA,7.25
9,TTCCAGGGATGTTTGGCAGCTGAGGATTGTGCCTAGGGAGATTAGAGTATCGGTCGA,1.61
10,CTGGTCGACCTCCCCGTCACCCTCCCCGCCGCCTAGGGAGATTAGAGTATCGGTCGA,6
11,TCTCTCCCTCCTCCTTTTTTTCCCCTCCCTGCCTAGGGAGATTAGAGTATCGGTCGA,4.61
12,TGGTATGCTAGAGTACTTGGACTTTAACCTGCCTAGGGAGATTAGAGTATCGGTCGA,9.48
13,TCTTGACCAGGCAAGCTTGACCTTTGATCCGCCTAGGGAGATTAGAGTATCGGTCGA,10.2
14,CTGCGTAACTTACAGTGCACTTTGACCGCTGCCTAGGGAGATTAGAGTATCGGTCGA,7.14
15,CCCGCAGTGAGGGACAAGGCTGTCCCCCATGCCTAGGGAGATTAGAGTATCGGTCGA,1.6
16,CATTCACATGACCTTTGTCCGTTCCTGCCTGCCTAGGGAGATTAGAGTATCGGTCGA,5.92
17,GTGAGGTCACAGTATTCATTCCCCTAGTATGCCTAGGGAGATTAGAGTATCGGTCGA,2.55
18,GTCTTAGGGACTAAGCTTGTAGACCAAGGAGCCTAGGGAGATTAGAGTATCGGTCGA,0.172
19,CAGTTTGAAATTAGGCAATATGAGTAGAGCGCCTAGGGAGATTAGAGTATCGGTCGA,-0.693
20,GGTGTAAGCTCTGGAGTCCAAAGGTCAGCAGCCTAGGGAGATTAGAGTATCGGTCGA,8.34
